Screening results as filed in PubChem BioAssay.
PostGolgi yeast: growth inhibition of a yeast mutant, post-Golgi transport screen. post-Golgi transport phenotypic cell assay. inhibition, % at 10 µM. AID 739. hit rate 0.9% among 98,000;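 note: yeast cells grown in 1536-well plates; yeast grown about 18 h at 30C before absorbance read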
Cav3 T inh: inhibitors of human Cav3.2 T-type calcium channel | B-score at 10 µM | AID 449739 | O95180 | Cav3.2-expressing cells, Fluo-4 calcium fluorescence FDSS; stronger effect = lower value | hit rate 4% among 100,000;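 active = single-dose well whose peak fluorescence ratio is a statistical outlier from its plate by either plate-standardised score or position-corrected B-score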
PLAP activator: activators of human placental alkaline phosphatase. P05187. hit rate 1.2% among 96,000. activation fold at 20 µM. purified PLAP enzyme, luminescent substrate read-out; stronger effect = higher value; in the data active = activation fold above about 2
PostGolgi ctrl: growth of the yeast control strain, post-Golgi counter-screen. efflux-deficient yeast background strain, growth absorbance A615, 16 h. inhibition, % at 10 µM. hit rate 5% among 98,000. AID 738
DAT uptake mod: changed human dopamine transporter uptake under cocaine IC80. hit rate 1.3% among 110,000. B-score at 10 µM. LLC-PK1 hDAT cells, [14C]-dopamine uptake with cocaine IC80; actives deviate in either direction. Q01959;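 active = Z score or B-score, a plate-position-corrected score, falls beyond the plate's 99.7% confidence bounds, in either direction; inactive = both scores lie inside the 99.7% bounds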;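 note: scored against the spread of the other compound wells on the same plate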
Target sequence (Q01959 whole entry, looked up): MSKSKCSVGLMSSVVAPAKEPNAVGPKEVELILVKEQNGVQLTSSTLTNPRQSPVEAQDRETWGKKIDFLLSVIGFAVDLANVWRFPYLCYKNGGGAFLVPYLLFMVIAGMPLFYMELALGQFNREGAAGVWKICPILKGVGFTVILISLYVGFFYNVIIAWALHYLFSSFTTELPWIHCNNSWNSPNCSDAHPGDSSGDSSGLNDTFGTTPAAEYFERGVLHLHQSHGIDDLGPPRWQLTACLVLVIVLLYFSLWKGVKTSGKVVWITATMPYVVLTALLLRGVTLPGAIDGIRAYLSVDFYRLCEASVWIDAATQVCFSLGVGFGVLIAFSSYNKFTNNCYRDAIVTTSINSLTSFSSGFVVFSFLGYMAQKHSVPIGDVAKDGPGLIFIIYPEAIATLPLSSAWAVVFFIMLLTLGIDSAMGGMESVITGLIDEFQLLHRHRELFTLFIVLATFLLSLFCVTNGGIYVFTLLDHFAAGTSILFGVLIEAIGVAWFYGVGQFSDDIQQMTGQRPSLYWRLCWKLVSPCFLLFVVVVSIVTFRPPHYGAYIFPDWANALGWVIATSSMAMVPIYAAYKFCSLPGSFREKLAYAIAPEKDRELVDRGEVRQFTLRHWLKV
* = called active by the depositor; . = not tested or not shown. A selection: hits, their analogues and other compounds. The true share with any hit is near 9.6%. Cut-off read from the data, not from the text of the source, unless noted: active = inhibition above about 30%; inactive = the rest.

SMILES | PostGolgi yeast | Cav3 T inh | PLAP activator | PostGolgi ctrl | DAT uptake mod
O=C(CCc1ccccc1)Nc1nc2n(n1)C(c1ccc(Cl)cc1)CC(=O)N2 (stereo not given) | -4.0 | -1.2 | 1.2 | 46.0* | 0.553
CCc1c(C)c(C#N)c2nc3ccccc3n2c1NCc1ccco1 | 0.2 | -2.38 | 1 | 21.1 | -0.419
CC[N+](CC)(CC)CC(=O)Nc1c(C)cccc1C | . | 0.145 | . | . | -0.165
CCOc1ccc(NC(=O)CN2CCN(CC(=O)Nc3ccc(Cl)c(C(F)(F)F)c3)CC2)cc1 | -2.5 | -6.2* | 1.7 | 35.2* | 0.146
N#Cc1c(NC(=O)c2ccncc2)sc2c1CCC2 | 2.1 | -0.188 | 1.1 | 30.5* | -0.464
CC(C)N=C(NC#N)SCC(=O)NC(C)(C)C | -1.0 | -0.919 | 0.9 | 1.4 | -0.365
CC(C)(C)c1ccc(CSc2nnc(-c3ccccn3)n2Cc2ccco2)cc1 | 2.3 | . | 1.7 | 27.8 | .
C=CCN(C(=O)c1cccc(S(=O)(=O)N2CCN(C)CC2)c1)c1nc(-c2ccccc2)cs1 | 35.0* | . | 1.7 | 21.8 | 0.728
COc1ccc(C(=O)N(Cc2nc(-c3ccc(C)cc3)no2)C2CCCCC2)cc1OC | 4.9 | -4.04* | 1.4 | 21.6 | 0.567
CCOC(=O)c1sc2ccc(S(=O)(=O)N3CCOCC3)cc2c1N | 11.0 | -0.566 | 0.9 | 7.7 | -0.985
COC(=O)c1[nH]c2ccccc2c1NC(=O)C(C)N1CCN(C(=O)c2ccco2)CC1 (stereo not given) | -4.4 | 0.735 | 1.2 | 12.5 | -0.000502
CCCN(CC(=O)Nc1c(C)cccc1CC)C(=O)SCC | 2.1 | -0.917 | 1.1 | 3.1 | -0.327
Cc1ccc(S(=O)(=O)C2(C(=O)N3CCCCC3C)CC2)cc1 (stereo not given) | -3.1 | -0.24 | 1.2 | 23.0 | 0.301
Cc1cc(NS(=O)(=O)c2ccc(-c3ccccc3)cc2)no1 | 0.5 | -1.05 | 1.3 | 9.9 | 2.94
C#C[C@]1(O)CC[C@H]2[C@@H]3CCC4=Cc5oncc5C[C@]4(C)[C@H]3CC[C@@]21C | . | -4.54* | . | . | 0.384
CCCn1c(SCC(=O)NC(C)C23CC4CC(CC(C4)C2)C3)n[nH]c1=O (stereo not given) | -2.5 | 0.534 | 1.4 | 38.1* | 0.122
O=C(CSc1nnc(CCc2nc3ccccc3[nH]2)n1-c1ccccc1)NCc1ccco1 | -1.9 | -0.699 | 2* | 1.0 | -0.0774
COc1cccc(NC(=O)CC2C(=O)NC3CCCCC3N2C(=O)c2ccc(F)cc2)c1 (stereo not given) | -7.3 | -0.702 | 1.6 | 6.8 | 0.181
COc1ccc(C(C)(C)C)cc1S(=O)(=O)N1CCN(C)CC1 | 0.9 | 0.324 | 1.5 | 0.8 | -0.291
CCn1c2ccccc2c2cc(Nc3cc(C)nc4ncnn34)ccc21 | 0.7 | -2.1 | 1.6 | 24.2 | 0.522
CC(=O)Nc1sc2c(c1C(c1ccc(Cl)cc1)N1CCOCC1)CCCC2 (stereo not given) | 28.9 | . | 1.6 | 31.2* | 0.609
C=CCn1c(=S)[nH]c2nc3c(cc2c1=O)CCCC3 | 4.5 | 0.391 | 1 | 15.7 | 14.9*
COc1ccccc1C(=O)Nc1ccc(C(=O)N2CCCC2)cc1 | 18.3 | 0.435 | 0.9 | 1.2 | 1.03
CCCc1nnc(NC(=O)CSc2ncn[nH]2)s1 | -3.9 | -1.46 | 2.7* | 4.7 | -0.358
CSc1ccc(S(=O)(=O)Nc2ccc3c4c(cccc24)CC3)cc1 | 23.2 | -1.4 | 1 | 65.8* | -0.536
SMILES | PostGolgi yeast | Cav3 T inh | PLAP activator | PostGolgi ctrl | DAT uptake mod
COc1ccc(C(=O)NC(Nc2ccccc2)C(Cl)(Cl)Cl)cc1 (stereo not given) | 3.7 | -1.6 | 1.1 | 18.9 | 0.00837
Cc1nc(-c2cccc(NS(=O)(=O)c3cccc4ccccc34)c2)cs1 | -3.7 | -3.56 | 1.5 | 62.5* | 3.5*
Cc1ccc(S(=O)(=O)CC2CSc3nc4ccccc4n32)cc1 (stereo not given) | 18.3 | -0.868 | 1.1 | 8.8 | -0.787
Cc1cccc(OCC(=O)N/N=C/c2cn[nH]c2-c2ccc(Cl)c(Cl)c2)c1 | -5.4 | . | 1.2 | 37.7* | .
COc1ccc(C(=O)NCCn2cc(SCC(=O)Nc3cc(C)on3)c3ccccc32)cc1OC | -3.8 | -0.547 | 1.1 | -6.1 | -0.133
CN(C)c1ccc(/C=C/C(=O)c2cccc(Br)c2)cc1 | 5.1 | -7.48* | 0.5 | 8.6 | 0.422
Cc1cc(-n2nc(C)cc2C)n2nc(C)c(-c3ccc(Cl)cc3)c2n1 | -7.1 | 0.914 | 0.9 | 1.6 | 1.27
CCCCS(=O)CC(COc1ccc(Cl)cc1)OC(=O)c1ccccc1 (stereo not given) | -4.5 | -3.48 | 1.7 | 42.0* | 1.85
Cn1c(SCC(=O)N2CCCc3ccccc32)nnc1-c1c[nH]c2ccccc12 | 9.9 | -0.537 | 0.8 | -1.5 | 3.56*
O=C(CSc1nnc(-c2cc3ccccc3cc2O)n1Cc1ccco1)N1CCc2ccccc2C1 | 1.8 | -5.1* | 1.6 | 80.0* | -0.75
